Several values for one entry are separate records, joined by “and”; a condition that tells them apart may be missing. Equal values may be shown once. Among all 230,000 compounds or so, about 1,500 (0.65%) were called active. This is one part of a sample in which actives are shown more often than they occur.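 The calls were made as follows: active = pattern-corrected inhibition of lipid staining of at least 50% with the nuclear-stain viability signal not falling by more than 50%; inactive = the rest, inconclusive results apart.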 A structure can be active in one record and inactive in another.
Assay: inhibitors of triacylglycerol accumulation, primary screen, cell-based, uHTS, fluorescence, H9c2 (AID 651582);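 as to inhibition: 0% = DMSO wells and 100% = triacsin C control wells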
Conditions: H9c2 cells, Nile Red lipid (TAG) fluorescence, at 12.5 µM, cells loaded with 200 µM oleic acid; DAPI nuclei signal change (viability), lower = more cytotoxic: measured here: DAPI nuclei count viability; inhibition: stronger effect = higher value

Compound	DAPI nuclei signal change (viability), lower = more cytotoxic	inhibition
O=C(Nc1nc2c(F)cc(F)cc2s1)C1COc2ccccc2O1 (stereo unspecified)	-6.26%	-0.591% (inactive)
CCCNC(=O)C1(C)CCN(C(=O)c2ccc(F)cc2Cl)C1 (stereo unspecified)	8.17%	2.28% (inactive)
Cn1cncc1C#Cc1c(-c2ccsc2)sc2ccccc12	7.19%	-0.161% (inactive)
Cc1ccc(OCC(=O)Nc2ccc(-c3nc4ncccc4o3)cc2)cc1	18.7%	14% (inactive)
CCN(C(=O)COC(=O)c1cc(S(=O)(=O)N2CCc3ccccc32)ccc1OC)C1CCS(=O)(=O)C1 (stereo unspecified)	-4.55%	3.02% (inactive)
CN(Cc1c(F)cccc1Cl)C(=O)COC(=O)Cn1cnc2ccccc2c1=O	0.959%	-10.1% (inactive)
COc1cc(C(O)c2nc(-c3cnn(C)c3)cs2)ccc1F (stereo unspecified)	-5.42%	-0.779% (inactive)
Cc1c(C(=O)NNC(=O)c2ccncc2)oc2ccccc12	-11%	8.91% (inactive)
Cc1ccc(NC(=O)CN(C)C(=O)c2ccc(Cl)c(S(=O)(=O)NCc3ccco3)c2)cc1	-5.08%	12.3% (inactive)
COc1cc(OC)c2ccc(=O)oc2c1C(CCN1CCN(c2ccccc2)CC1)c1ccc2c(c1)OCO2 (stereo unspecified)	10.1%	25.2% (inactive)
O=C(COc1ccc(Br)cc1)OCC(=O)c1ccc[nH]1	0.498%	-0.551% (inactive)
CCOc1ccc(-n2c(O)c(/C=N/Nc3nnc(C)c(=O)[nH]3)c3ccccc3c2=O)cc1	5.58%	-10.7% (inactive)
CC(=O)c1cccc(-c2cnc3c(NC=O)cc(-c4ccc(N(C)C)cc4)cn23)c1	-34.1%	25.5% (inactive)
COCCNc1ncnc2c1ncn2[C@H]1CN(CCN2CCOCC2)C[C@@H](CO)O1	-0.911%	0.573% (inactive)
CCC(=O)N1CCN(c2ccccc2NC(=O)COc2cccc(C)c2C)CC1	-0.0457%	-24.8% (inactive)
CN1OC[C@@H]2CN[C@H](c3ccc(-c4ccccc4)cc3)C[C@@H]21	-19.9%	37.5% (inactive)
COc1cc(NC(=O)c2cc(-c3ccc(F)cc3OC(C)C)n[nH]2)cc(OC)c1OC	-6.58%	5.57% (inactive)
O=C(Nc1ccc(OC(F)(F)F)cc1)c1ccc2c(c1)no[n+]2[O-]	-44.5%	57.3% (active)
COc1ccc(C(CNC(=O)c2cccc(S(=O)(=O)Nc3ccc(Br)cc3)c2)N(C)C)cc1 (stereo unspecified)	7.9%	-15.7% (inactive)
COC(C[C@H](O)CC(=O)[C@@H](C)OCc1ccccc1)OC	5.4%	-8.13% (inactive)
CC(=O)Nc1ccc(C(=O)Nc2cc(S(=O)(=O)N3CCOCC3)ccc2N2CCOCC2)cc1	4.58%	-8.64% (inactive)
COc1ccccc1C1C2=C(COC2=O)Nc2cc3c(cc21)OCO3 (stereo unspecified)	-19.2%	58.6% (active)
CN(C)C(=O)c1cccc(-c2cnc3c(NC=O)cc(-c4ccc(C(=O)N5CCOCC5)cc4)cn23)c1	-40.1%	52.5% (active)
COc1ccc(-c2ccc(CN3C(CC(C)C)C(=O)N(Cc4cn(CC5CCCCC5)nn4)CCS3(=O)=O)cc2)cn1 (stereo unspecified)	-15.9%	31% (inactive)
COc1ccc(CC(=O)Nc2ccc(-c3nnc(-c4ccc(C)cc4)o3)cc2)cc1	2.81%	59.2% (active)

Compound	DAPI nuclei signal change (viability), lower = more cytotoxic	inhibition
CCN(CC)C(=O)C1=C(C)N(Cc2ccccc2)C(=O)C(CC(=O)NC(c2ccccc2)c2ccccc2)C1 (stereo unspecified)	-1.27%	22.4% (inactive)
Cc1ccn(CC(=O)NC2CCCN(Cc3ccccc3F)C2)n1 (stereo unspecified)	1.69%	-15.9% (inactive)
O=C(OC12CC3CC(CC(C3)C1)C2)c1ccc(NCc2cc(O)ccc2O)cc1	-61.6%	111% (inactive)
CC(C)(C)OC(=O)C[C@@H]1C/C=C\C[C@@H](CC(=O)N(CCO)Cc2ccccc2)C(=O)N[C@H](Cc2ccccc2)COC1=O	-3.76%	9.88% (inactive)
CN(C)C(=O)c1cccc(-c2cnc3c(NC=O)cc(-c4ccc(F)cc4)cn23)c1	-3.97%	30.4% (inactive)
COc1ccc(OCC(=O)NNC(=O)c2ccc(-c3ccccc3)cc2)cc1	-4.12%	-6.97% (inactive)
CCn1c2ccccc2c2cc(NC(=O)CNC)ccc21	-1.08%	10.2% (inactive)
O=C(COC(=O)/C=C/c1cccc(Cl)c1)NCc1cccs1	-2.53%	1.94% (inactive)
COc1cc(/C=C2\Oc3ccc(C#Cc4ccc(O)cc4)cc3C2=O)cc(OC)c1	-0.886%	120% (active)
Cc1ccc(OCCNC(=O)c2cccc(S(=O)(=O)N3CCN(Cc4ccccc4)CC3)c2)cc1	3.36%	-7.75% (inactive)
O=C(NCCN1CCOCC1)c1cc(-c2cccs2)nc2ccccc12	34.9%	13.5% (inactive)
CC(=O)Nc1cccc(-c2ccnc3c2CC(C)(C(=O)NCc2ccco2)O3)c1 (stereo unspecified)	-40.5%	43.4% (inactive)
CC(C)C(=O)N1CCN(c2nc(-c3ccccc3)c3c(c2C#N)CC(C)(C)OC3)CC1	5.61%	6.61% (inactive)
Cc1cc(C)cc(NC(=O)NCc2ccccn2)c1	7.71%	-29.5% (inactive)
Cc1ccccc1OCC(=O)Nc1ccc2c(c1)ncn2C	5.22%	2.71% (inactive)
COC(=O)c1ccc(NCc2cc(O)ccc2O)cc1	-40.6%	54.7% (active)
CCOCCC(=O)Nc1ccc2c(c1)c(=O)n(C)n2-c1ccc2ccccc2c1	-27.1%	52.9% (active)
CCCOC(=O)c1[nH]c2c(c1C)C(=O)CC(c1cc(OC)c(OC)c(OC)c1)C2 (stereo unspecified)	-10.1%	-26.3% (inactive)
CCCCN1C(=O)/C(=C/C=C2/C=Cc3ccccc3N2CC)SC1=S	10.9%	87.8% (active)
COc1ccc(CNC(=O)C[C@H]2C[C@H](C(=O)N3CCOCC3)[C@@]3(CCC4CCCC4)c4[nH]c5ccc(Cl)cc5c4CCN3C2=O)cc1OC	0.251%	63.8% (active)
O=C(Nc1cc(Cl)ccc1N1CCOCC1)c1ccc(N2CCCC2=O)cc1	-2.51%	10.9% (inactive)
CCOc1ccc(CN2CCN(Cc3ccc4cc(F)ccc4n3)CC2CCO)cc1 (stereo unspecified)	1.54%	7.07% (inactive)
COc1ccc(-c2cc(-c3ccc(N)cc3)nc(N)c2C#N)cc1OC	172%	21.5% (inactive)
COc1ccc(S(=O)(=O)N2CCN(CC(=O)NCC3(N4CCOCC4)CCCCC3)CC2)cc1	-5.18%	-1.89% (inactive)
Cc1ccc(Sc2cc(N3CCOCC3)nc(-c3ccccc3)n2)cc1	-0.706%	55.1% (active)

Compound	DAPI nuclei signal change (viability), lower = more cytotoxic	inhibition
Cc1cc(NC(=O)CSc2nc3c(cc2C#N)CCCCC3)no1	24%	6.4% (inactive)
CC(C)(c1ccccc1)c1ccc(OCCN)cc1	10.8%	22% (inactive)
CC1CN(Cc2ccco2)C(=S)N(c2ccccc2)C1=O (stereo unspecified)	-1.49%	-14.4% (inactive)
CN(C)S(=O)(=O)c1cccc(NC(=O)COc2ccc3ccccc3c2)c1	-8.57%	-14% (inactive)
CC(=O)NC(c1cccc(F)c1)c1nc(-c2cccc(F)c2)cs1 (stereo unspecified)	2.1%	-15.8% (inactive)
Cc1cccc(-n2ncc(Cl)c(Cl)c2=O)c1	-35.3%	75.4% (active)
O=C(O)c1ccc(NN=CC2=C(N3CCOCC3)/C(=C/c3ccccc3)CC2)cc1	1.8%	2.29% (inactive)
CC(C)n1cnc2c(Nc3cccc(Cl)c3)nc(N(CCO)CCCO)nc21	-20.3%	56.1% (active)
O=C(Cc1ccccc1)N1CCN(S(=O)(=O)c2ccc([N+](=O)[O-])cc2)CC1	-3.05%	-0.872% (inactive)
C=CCC[C@@H](Cc1ccc(F)cc1)C(=O)OC[C@H](Cc1c[nH]c2ccccc12)NC(=O)[C@@H](CC=C)CC(=O)N(CCO)Cc1ccccc1	-6.98%	68% (active)
CCN(c1ccccc1)S(=O)(=O)c1ccc(C(=O)Nc2ccccc2OC)cc1	2.43%	4.73% (inactive)
Cc1cccc(N2CCN(c3ccc(NC(=O)/C=C\C(=O)O)cc3)CC2)c1	1.52%	7.15% (inactive)
COc1cc(NC(=O)c2cncc(-c3ccc(C#N)cc3)c2)cc(C(=O)Nc2cccc(C(F)(F)F)c2)c1	0.0489% and -1.97%	-19.1% (inactive) and 61.3% (active)
CN(CCc1ccccc1)C(=O)c1cccc(NC(=O)Cc2ccc([N+](=O)[O-])cc2)c1	-3.23%	-35% (inactive)
CCc1nc2ccc(C(=O)Nc3cccc(OC)c3)cn2c1N(CCC(C)C)CCN(C)C	0.0295%	33.9% (inactive)
CCOC(=O)c1cc(-c2sc(NC(=O)c3ccccc3)nc2C)n(Cc2ccccc2)n1	-2.4%	44.7% (inactive)
C=CCn1c(CSc2nc3ccccc3s2)nnc1SCC(=O)NCc1ccco1	-7.04%	-5.24% (inactive)
COc1ccc(/C=C2\CCc3ccccc3C2=O)c(OC)c1OC	-2.46%	-5.18% (inactive)
CC(=O)c1cccc(-c2cnc3c(NC=O)cc(-c4cccc(C(=O)N(C)C)c4)cn23)c1	-7.72%	11.7% (inactive)
CCN(CC)CCC(c1cc(OC)c(OC)c(OC)c1)c1c(OC)cc(OC)c2c(-c3ccccc3)cc(=O)oc12 (stereo unspecified)	-19.6%	30.8% (inactive)
O=C(Nc1ccccc1Cl)Nc1cccc2cccnc12	2.86%	20.5% (inactive)
CC1O[C@@H](OC2C(O)C(C)O[C@H](OC(=O)[C@]34CCC(C)(C)C[C@H]3C3=CCC5[C@@]6(C)CC(O)C(O[C@@H]7OC(CO)C(O)[C@@H](O)[C@@H]7O)[C@@](C)(C(=O)O)C6CC[C@@]5(C)[C@]3(CO)CC4)C2O[C@H]2OC(C)[C@@H](O[C@@H]3OCC(O[C@@H]4OC(CO)C(O)[C@H](O)C4O)[C@@H](O)[C@@H]3O)[C@H](O)C2O)C(O)C(O)C1O (stereo partly specified)	-3.05%	18.4% (inactive)
Cc1cccc(OCC(=O)OCC(=O)Nc2ccc(Cl)cn2)c1	5.47%	-14.4% (inactive)

Source: PubChem BioAssay AID651582 (Sanford-Burnham Center for Chemical Genomics, 2012)
